Among the data in ChEMBL document CHEMBL3433997, “St. Jude Leishmania screening dataset” (2016) are inhibition values, retold here.

For the assay, the target named is Solute carrier family 2, facilitated glucose transporter member 1 (Homo sapiens) (UniProt P11166). As to the kind of experiment: ST_JUDE_LEISH: Cytotoxicity at 2uM final concentration against transgenic Leishmania Mexicana promastigotes LmGLUT1 that are glucose transport deficient and complemented with the human glucose transporter GLUT1. Activity is measured by DNA content using SYBR green in vitro. It counts as functional.
Solute carrier family 2, facilitated glucose transporter member 1 (Homo sapiens), sequence (P11166 whole entry): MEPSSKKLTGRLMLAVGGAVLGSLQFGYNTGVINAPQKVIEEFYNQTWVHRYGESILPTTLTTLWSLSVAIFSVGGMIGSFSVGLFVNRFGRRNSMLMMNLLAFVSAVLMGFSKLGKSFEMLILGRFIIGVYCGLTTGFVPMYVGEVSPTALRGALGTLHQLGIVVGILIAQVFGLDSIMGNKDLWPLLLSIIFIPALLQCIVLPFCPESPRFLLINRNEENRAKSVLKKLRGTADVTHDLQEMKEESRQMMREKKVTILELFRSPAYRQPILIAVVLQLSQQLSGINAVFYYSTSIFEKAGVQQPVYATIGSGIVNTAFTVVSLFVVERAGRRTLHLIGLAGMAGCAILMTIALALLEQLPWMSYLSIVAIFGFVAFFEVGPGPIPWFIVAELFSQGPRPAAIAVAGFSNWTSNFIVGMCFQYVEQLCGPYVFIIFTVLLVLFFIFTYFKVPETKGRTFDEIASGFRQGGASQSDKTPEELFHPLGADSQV
Broadly, the inhibition is the change of the read-out against control, counted positive when it falls. As for `c1cc(CNCCc2ccncc2)cc(-c2csc(-c3nc4ccccc4[nH]3)c2)c1`, the inhibition was found to be 0.51%.
In the case of `CCC(Cc1cnc2nc(N)nc(N)c2n1)c1ccc(C(=O)O)cc1` (stereo not given) it was 1.41%; in that of `N#Cc1ccc2[nH]cc(CN3CCC4(CC3)CN(CCNCc3ccccc3)C(=O)O4)c2c1`, 4.35%; in that of `C#CCOc1ccc2ccccc2c1CNCCCCCCNCc1c(OCC#C)ccc2ccccc12`, 8.53%.
Under `CC1CCC2(CC1)NC(N)=NC(=N)N2OCCCCCCCCO` (stereo not given) stands 6.99%; under `CNCCNCc1cccc(-c2ccc(-c3nc4ccccc4[nH]3)cc2)c1`, -1.56%; under `COCCn1c(-c2cccc(Cl)c2)nn(-c2ccc([N+](=O)[O-])cc2Cl)c1=S`, 4.03%.
For the compound `O=C(Nc1ccc(-c2csc(-c3nc4ccccc4[nH]3)c2)cc1)Nc1ccsc1`, the inhibition is 1.71%.
As for `COc1ccccc1NC(=O)c1cc(C(=O)c2cc(Cl)ccc2O)cn(-c2ccccc2OC)c1=O`, the inhibition turned out to be 5.19%.
In the case of `CC(C)(C)c1cc(NC(=O)c2ccc(Cl)c([N+](=O)[O-])c2)cc(C(C)(C)C)c1` it was 6.54%.
In the case of `O=S(=O)(NC1CCN(c2ccnc3cc(Cl)ccc23)C1)c1ccc(F)cc1` (stereo not given) it was 0.47%; in that of `CC/N=C(/NCCCCCCN/C(=N/CC)NCc1ccccc1)NCc1ccccc1`, 0.49%.
Under `CCCN(CCCCNC(=O)c1ccc(-c2cccnc2)cc1)C1CCc2c(O)cccc2C1` (stereo not given) stands 3.63%; under `CCCCC(=O)Nc1nc2ccc([N+](=O)[O-])cc2s1`, 1.98%; under `COc1ccc(CNC(=O)c2cc3c(=O)n4ccccc4nc3n(CCc3ccccc3)c2=N)cc1`, 15.5%.
Take `CCCCN1CC[C@@H](CCC(O)c2ccnc3ccc(OCCC(C)C)cc23)[C@@H](CC)C1` (stereo not given in full): the inhibition was 1.18%.
In the case of `O=S(=O)(NC1CCCCN(Cc2ccccc2O)C1)c1ccc(C(F)(F)F)cc1` (stereo not given) it was 1.87%; in that of `CCc1cc(C(=O)c2cccc(C)c2)c(NC(=O)CN2CCN(C(=O)c3ccco3)CC2)s1`, 2.38%.
In the case of `O=C(/C=C/c1ccc(Cl)cc1Cl)NCCCCCN1CCC(c2c[nH]c3ccccc23)CC1` it was -2.21%; in that of `CCNc1cc(C)nc(Nc2ccc(NC(=O)c3ccc(OC)c(OC)c3)cc2)n1`, 5.48%; in that of `Fc1ccc2[nH]c(-c3ccc(-c4ccc(CNCCN5CCNCC5)cc4)s3)nc2c1`, 0%.
Under `CCOc1cc(CC)ccc1C1CCN(CCN2CCC(CNC(=O)c3ccc(-c4ccc(C#N)cc4)cc3)CC2)CC1` stands 16.2%.
For `CCOc1cc(C(=O)Nc2ccc(-c3nc4ccccc4[nH]3)cc2)cc(OCC)c1OCC`, the inhibition turned out to be 7.99%.
For the compound `Cc1ccc2nc(C)cc(NC(=O)Nc3ccc(N(C)C)cc3)c2c1`, the inhibition amounted to 7.58%.
As to `CCNc1cc(C(=O)N[C@@H](Cc2ccccc2)[C@H](O)CNC2(C)CCCCC2)cc(N2CCCCS2(=O)=O)c1`, the inhibition was found to be 1.96%.
In the case of `Cc1cccc(-c2ccc(NC(=O)C3CCN(Cc4cccc(O)c4)CC3)cc2)c1`, the inhibition is 0.07%.
Under `CN(C)CCNCc1ccc(-c2ccc3c(Nc4ccc(Cl)cc4F)ccnc3c2)o1` stands 1.23%.
In the case of `c1ccc(CN2CCc3cc4nccc(N5CCNCC5)c4cc32)cc1` it was -3.94%.
Under `Cc1[nH]c(C)c(-c2ccc(-c3ccccc3Cl)nc2)c(=O)c1Cl` stands 3.05%.
Take `Cn1cncc1C(=O)Nc1cccc(-c2ccc(-c3nc4ccccc4[nH]3)cc2)c1`: the inhibition is -2.56%.
In the case of `COc1cc2c(cc1C(F)(F)F)N(C(=O)Nc1cc(-c3ccncc3)cc(-c3cccnc3)c1)CC2` it was 3.84%.
With `O=C(/C=C/c1ccc(Cl)c(Cl)c1)NCCCCCN1CCC(NC(=O)c2ccc(F)cc2F)CC1`, the inhibition is -3.32%.
Regarding `CNC(=O)CNC(=O)COc1cccc2ccccc12`, the inhibition is 2.49%.
In the case of `O=C(C=Cc1ccc(F)cc1)N1CCN(S(=O)(=O)c2ccc(Cl)cc2)CC1` it was 0.4%; in that of `O=C(Cn1c(CCc2cccc(F)c2F)cc(=O)c2cccnc21)N(CCN1CCCC1)Cc1ccc(-c2ccc(C(F)(F)F)cc2)cc1`, 2.13%; in that of `CN1CCN(CCCN(Cc2ccc(-c3cccc(CNC4CCCC4)c3)cc2)C(=O)/C=C/c2ccccc2)CC1`, 10.2%.
Under `CCCN(Cc1nnc(-c2cccs2)o1)C(=O)CSc1nnnn1-c1ccc(C)c(C)c1` stands 12.1%; under `CCCCCNC(=N)c1ccc(OCCCCCOc2ccc(C(=N)NCCCCC)cc2)cc1`, 19.6%.
In the case of `C=CCOC(=O)N1CCC(CNCc2cccc(-c3ccc(-c4nc5ccccc5[nH]4)s3)c2)C1` (stereo not given) it was 1.51%; in that of `CCOC(=O)c1ccc(NC(=O)Nc2cccc(-c3cccc(-c4nc5cccc(C)c5[nH]4)c3)c2)cc1`, 2.35%.
